Screens (PubChem)
Only some compounds are listed: those with a hit (about 1% of all), similar ones and a draw of the others.
TRPML1 inh – blocks the human TRPML1 channel; TRPML1-inducible cells, Ca2+ dye fluorescence, FDSS; active compounds read low; inhibition of EC80 agonist-evoked calcium signal; 390,000 tested, 0.02% active; activity change, negative = inhibition, % (test concentration not listed); Q9GZU1; in the data active = activity change below about -50%; inconclusive = between about -30% and that limit;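 also: stimulus is agonist 54-4 at its EC80 concentration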
Target sequence (Q9GZU1 whole entry, looked up): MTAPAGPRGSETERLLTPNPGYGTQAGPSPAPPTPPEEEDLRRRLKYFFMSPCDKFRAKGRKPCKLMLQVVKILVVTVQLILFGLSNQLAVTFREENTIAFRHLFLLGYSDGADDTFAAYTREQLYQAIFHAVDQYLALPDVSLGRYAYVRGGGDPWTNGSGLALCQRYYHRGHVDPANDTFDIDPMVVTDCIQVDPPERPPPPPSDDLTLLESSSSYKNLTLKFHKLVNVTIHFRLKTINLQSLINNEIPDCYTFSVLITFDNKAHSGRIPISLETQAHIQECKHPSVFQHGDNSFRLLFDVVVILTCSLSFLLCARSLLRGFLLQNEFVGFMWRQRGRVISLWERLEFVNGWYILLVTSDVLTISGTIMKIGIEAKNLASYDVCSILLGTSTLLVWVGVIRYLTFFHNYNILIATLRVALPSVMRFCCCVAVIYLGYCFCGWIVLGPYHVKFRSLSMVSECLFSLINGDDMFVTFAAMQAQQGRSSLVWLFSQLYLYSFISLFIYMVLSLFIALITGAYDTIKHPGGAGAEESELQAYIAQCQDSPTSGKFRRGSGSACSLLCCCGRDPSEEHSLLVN
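Calcium fluorescence in TRPML1-DL cells induced overnight with Tet: a 110 s read after compound pin addition, then a 110 s antagonist read after challenge with 54-4 at 4 uM final (EC80).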
TSG101-PTAP inh – blocks PTAP/TSG101 interaction to inhibit HIV-1 budding; Fluorescence polarization, FITC-PTAP peptide / Tsg101 binding; 340,000 tested, under 10 active; Potency, µM (highest dose often 115 µM), hits mostly inhibitors; Q99816; active = well fitted inhibition curve with a large enough effect in the main read-out, with a control signal flat, not every such curve was filed as active; inconclusive = small, poorly fitted or top-dose-only effect, or effect the other way, or a change in a side signal; inactive = no such curve, though single readings can be large or run the other way
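FP read-out: FITC-PTAP peptide, 50 nM final, binding Tsg101 binding domain, 10 uM final; 20 min, r.t.; 10 mM HEPES pH 7.5, 0.15 M NaCl, 0.01% Tween 20, 3 mM EDTA, 0.1 mM TCEP.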
GRP78 ERSR act – ER stress response induction in glioma | AID 602332 | U87-MG GRP78 promoter luciferase reporter, 16 h | Potency, µM, most hits filed as activators | 420,000 tested, 0.02% active; active = well fitted activation curve with a large enough effect; inconclusive = small, poorly fitted or top-dose-only effect; inactive = no such curve, though single readings can be large or run the other way; also: series mostly up to about 76 µM; nearly all actives have a fitted effect of over 35% in size
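Stably transfected U87-MG glioma cells carrying a GRP78-based luciferase sensor; 16 h compound incubation. Luminescence end-point read 10 min after Bright-Glo addition at room temperature.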
hERG WT inh – KCNH2 (human, wildtype) channel inhibition | Q12809 | U2OS, BacMam KCNH2, thallium flux FluxOr; active compounds read low | activity change, % at 1.84 µM | 340,000 tested, 0.37% active;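 active = maximum activity change below -70%; inconclusive = maximum activity change between -70% and -50%; inactive = maximum activity change above -50%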
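U2OS cells were transduced with wild-type KCNH2 virus (2.03 x 10^8 / mL) for 4 h at room temperature, then cultured overnight at 37 C. Thallium flux was read with FluxOr dye. Rate constants were normalized to DMSO controls.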
KCNH2 3.1 inh – inhibitors of human KCNH2 3.1 potassium channel isoform. activity change, % (tested at about 1.8 µM). AID 720553. 340,000 tested, 0.95% active. U2OS KCNH2 3.1, thallium flux FluxOr; active compounds read low;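 active = maximum activity change below -70%; inconclusive = maximum activity change from -70% to -50%; inactive = maximum activity change above -50%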;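 also: thallium influx rate constant from kinetic fluorescence after stimulation buffer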
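U2OS cells transduced with KCNH2 3.1 mutant virus (1.77 x 10^8 /mL, 4 h), plated overnight at 37 C, loaded 45 min with FluxOr dye plus Red40 quencher. Thallium flux rate constant from kinetic reads after stimulation buffer, normalised to controls.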
TRPML1 ag – agonists of human TRPML1 channel; Q9GZU1; TRPML1-expressing cells, Ca2+ dye fluorescence, FDSS; activation, % (no concentration beside the values); 410,000 tested, 0.12% active; AID 624414; in the data active = activation above about 50%; inconclusive = mostly about 30% to 49%
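Kinetic FDSS Ca2+ read in Tet-induced TRPML1-DL cells (ABD Ca8 dye plus quencher, 45-90 min RT loading): baseline, then compound, then 110 s agonist window; EC80 agonist 54-4 at 4uM final added afterwards for a 110 s antagonist window.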
A number is an active result; - = inactive; ? = inconclusive; . = no result given.

SMILES	TRPML1 inh	TSG101-PTAP inh	GRP78 ERSR act	hERG WT inh	KCNH2 3.1 inh	TRPML1 ag
C[C@@H]1CN(Cc2ccc3c(c2)CN(Cc2nc(-c4ccccc4)cs2)CCO3)C[C@H](C)O1	.	.	-	.	.	.
Cc1ccc(-c2csc(N3CCC[C@@H]3C(=O)NCCn3c(-c4ccncc4)nc4ccccc43)n2)cc1	-	-	-	-	-105.4	-
CN(C)CCCN1C(=O)c2cccc3c(Br)ccc(c23)C1=O	-	?	-	-	-	-
CCCN1CCN(C(=O)c2cnn(-c3ncc4c(n3)-c3ccccc3CCC4)c2COC)CC1	.	.	-	.	.	.
O=c1nc(-c2ccccc2Cl)c2cc(F)ccc2[nH]1	.	-	-	-	-79	.
Cc1noc(C)c1S(=O)(=O)N1CCN(c2ccc([N+](=O)[O-])cc2)CC1	-	-	-	-	-80.1	-
O=C(NCCCn1ccnc1)c1cc(S(=O)(=O)N2CCOCC2)c(Cl)cc1Cl	-	-	-	-	-	-
CN(Cc1ccccc1)c1ncnc2sccc12	-	-	-	-124	-	-
Cc1c(C(=O)NCc2ccco2)cnn1-c1ncc2c(n1)-c1ccccc1CC2	.	.	-	.	.	.
CCCCNC(=O)CN1CCN(Cc2ccc3cc(OC)ccc3c2)CC1	-	-	-	-	-84	-
CC(C)CN1CCC(=O)N([C@H](COc2ccccc2)Cc2ccccc2)CC1	-	-	-	-	-89.6	-
O=S(=O)(Nc1nccs1)c1ccc(NS(=O)(=O)c2c(F)cc(F)c(Cl)c2F)cc1	-	-	-	-104.7	-	-
O=C(c1cc(Br)c(Br)s1)N1CCOCC1	-	-	-	-201	-	-
Clc1ccc(-c2csc(N/N=C/c3cccnc3)n2)c(Cl)c1	-	-	-	?	-112	-
Cc1cc(C)nc(SCc2ccc(C(=O)NN=C3C4CC5CC(C4)CC3C5)cc2)n1	-	-	-	-	-	-
COc1ccc(OC)c2c(C)ccnc12	.	.	-	.	.	-
Cc1ccccc1N1CCN(Cc2c[nH]c3ccccc23)CC1	-	-	-	-	-85	-
Fc1ccccc1CNCCC(Cc1ccccc1)c1ccc2c(c1)OCO2 (stereo not drawn)	-	-	-	-	-	-
Nc1ccc2c(c1)[nH]c(=O)c1ccccc12	-	-	-	-	-196.1	-
Cc1noc(C)c1CSCC(=O)N1CCN(c2ccc([N+](=O)[O-])cc2)CC1	-	-	-	-	-72.7	-
CC(=O)CC/C=C(\C)CC/C=C(/C)CC/C=C(\C)CCC=C(C)C	.	.	-	.	.	.
CCOC(=O)C1CCCN(C(=O)c2cnn(-c3nccc(-c4cc(C)sc4C)n3)c2C)C1 (stereo not drawn)	.	.	-	.	.	.
COc1ccccc1-c1c(C)nn2c(N3CCOCC3)cc(C)nc12	.	-	-	-	-	.
CC1CCCCN1S(=O)(=O)c1ccc(C(=O)Nc2sccc2C(N)=O)cc1 (stereo not drawn)	-	-	-	-	-96	-
Cc1ccc(C)c(S(=O)(=O)N2CCN(C(=O)C3CCN(c4ncnc5sc(C)c(C)c45)CC3)CC2)c1	-	-	-	-	-	73.6
SMILES	TRPML1 inh	TSG101-PTAP inh	GRP78 ERSR act	hERG WT inh	KCNH2 3.1 inh	TRPML1 ag
Cc1ccc(C(=O)N/C(=C\c2ccc(-c3ccc(Cl)cc3)o2)C(=O)NCCCN(C)C)cc1	-	-	-	-83	?	-
Cc1c(C(=O)NCC2CCCN(C)C2)cnn1-c1ncc2c(n1)-c1ccccc1CCC2 (stereo not drawn)	.	.	-	.	.	.
CC(=O)Nc1c(F)cc(Br)cc1F	-	-	-	-	-95	-
O=C1CCN(CCc2ccccc2)CCN1[C@H](CSc1ccccc1)Cc1ccccc1	-	-	-	-141	-103	-
O=C(OCC1OC(n2cnc3c(N(C(=O)c4ccccc4)C(=O)c4ccccc4)ncnc32)C(O)C1F)c1ccccc1 (stereo not drawn)	-	-	-	-	-85.6	-
O=C(N/N=C/c1cccs1)c1n[nH]c2c1CCCC2	-	-	-	-	-	-
CCOc1ccccc1/C=C/c1onc(C)c1S(=O)(=O)N1CCC(C(=O)N(CC)CC)CC1	-	-	-	-	-95	-
CN(C)c1cccc(C(=O)NCC2Cc3cccc(-c4cncnc4)c3O2)c1 (stereo not drawn)	.	.	-	.	.	.
O=C1CC2(CCN(C(=O)COc3ccc(Cl)cc3)CC2)Oc2ccccc21	-	-	-	-	-86.1	-
O=[N+]([O-])c1ccc(S(=O)(=O)Nc2nc3ccccc3nc2Nc2ccccc2)cc1	-	-	-	-	-	52
Nc1ncnc2c1ncn2[C@@H]1O[C@H](CNC(=O)OC[C@@H](N)Cc2ccccc2)[C@@H](O)[C@H]1O	-	.	-	.	.	-
Cc1cnc(C)c(-c2cccc3c2OC(CNC(=O)C[C@@H]2C[C@@H](C)NC(=S)N2)C3)n1 (stereo partly drawn)	.	.	-	.	.	.
CCCN1CCC(=O)N([C@H](CSc2ccc(OC)cc2)Cc2ccccc2)CC1	-	-	-	-	-101	-
O=C(Cc1ccc(Br)cc1)NCc1ccccc1	-	-	?	-300	-	-
COc1ccccc1C1CN(Cc2ccc(Sc3nncn3C)o2)Cc2ccccc2O1 (stereo not drawn)	.	.	-	.	.	.
O=C(NCCS(=O)(=O)c1ccc(Br)cc1)c1ccc(F)cc1	-	-	-	-251.1	-	-
O=C1O[C@H]2[C@@H](OC(O)[C@@H]2O)[C@H]1O (stereo partly drawn)	.	.	-	.	.	.
COc1ccc(Nc2nc3ccccc3nc2NS(=O)(=O)c2ccc(C)cc2)c(OC)c1	-	.	-	.	.	-
CCC1(C2CCN(C(=O)c3ccc(C)c(C)c3)CC2)NC(=O)N(CCc2scnc2C)C1=O (stereo not drawn)	.	.	-	.	.	.
Cc1ccc(-c2nnn(CC(=O)N(CC(=O)NC3CCCC3)c3ccc(F)cc3)n2)o1	-	-	-	-73.9	-	-
Cc1ccc(OCC(=O)N2CCC3(CC2)CC(=O)c2ccccc2O3)cc1	-	-	-	-	-	-
CCCC(=O)n1nc(-c2cccnc2)nc1NCc1ccccc1	-	-	-	-	-125	-
CC(C)Cn1cnc2c1c(=O)[nH]c(=O)n2Cc1ccccc1	-	-	-	-	-82.3	-
Cc1cc2n(n1)C(c1cn(-c3ccccc3)nc1C)Nc1ccccc1-2 (stereo not drawn)	-	-	-	-125.4	-136.3	-
COc1cccc(CN2CCCC(c3nc(C)ncc3-c3ccc(F)cc3)C2)c1OC (stereo not drawn)	.	.	-	.	.	.
Cc1ccc(C(=O)NCc2ccc3c(c2)OCO3)cc1S(=O)(=O)N1CCCCC1	-	-	-	-91	-	-
Cc1n[nH]c(C)c1Sc1ccccc1[N+](=O)[O-]	-	-	-	-	-	-
